The supplement of paper PMC11732987, “Enantioselective OTUD7B fragment discovery through chemoproteomics screening and high-throughput optimisation” (Communications Chemistry, 2025)

How the values were obtained:
Assay in all cases: log2 ratio of Biotin-Ahx-Ub-VS probe labelling (fragment/DMSO); higher = less target engagement (more negative = stronger competition), active = hit call of the paper (q ≤ 0.05, log2 ratio ≤ -1)
Settings in all cases: compound concentration: 200 uM; treatment time: 3 h
OTUD6B = molecular target: T1, OTUD6B (UniProt Q8N6M0)
T1 sequence (whole entry): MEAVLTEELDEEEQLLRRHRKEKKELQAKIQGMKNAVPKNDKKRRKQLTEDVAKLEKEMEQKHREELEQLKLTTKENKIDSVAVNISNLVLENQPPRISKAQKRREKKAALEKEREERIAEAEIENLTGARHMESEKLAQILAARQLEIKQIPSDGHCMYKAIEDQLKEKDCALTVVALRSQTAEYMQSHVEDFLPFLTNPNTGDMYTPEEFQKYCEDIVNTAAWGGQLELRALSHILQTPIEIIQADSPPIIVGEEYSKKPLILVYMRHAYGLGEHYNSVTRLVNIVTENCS
How it was run: (§1)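 Labelling with Biotin-Ahx-Ub-VS (0.5 µM final, 1 h) followed a 3 h triplicate treatment of HEK293T lysate (495 µg per sample, Tris/CHAPS/IGEPAL buffer with protease inhibitors) with fragment at 200 µM or vehicle. Labelled DUBs were NeutrAvidin-enriched, digested with LysC and trypsin, and run by diaPASEF LC-MS/MS. The values, average log2 fragment/vehicle ratios by unpaired t-test, come from global-median-normalised Spectronaut label-free quantities. Proteins with ≥2 unique peptides were used.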

OTUD7B = molecular target: T2, OTUD7B (UniProt Q6GQQ9)
T2 sequence (whole entry): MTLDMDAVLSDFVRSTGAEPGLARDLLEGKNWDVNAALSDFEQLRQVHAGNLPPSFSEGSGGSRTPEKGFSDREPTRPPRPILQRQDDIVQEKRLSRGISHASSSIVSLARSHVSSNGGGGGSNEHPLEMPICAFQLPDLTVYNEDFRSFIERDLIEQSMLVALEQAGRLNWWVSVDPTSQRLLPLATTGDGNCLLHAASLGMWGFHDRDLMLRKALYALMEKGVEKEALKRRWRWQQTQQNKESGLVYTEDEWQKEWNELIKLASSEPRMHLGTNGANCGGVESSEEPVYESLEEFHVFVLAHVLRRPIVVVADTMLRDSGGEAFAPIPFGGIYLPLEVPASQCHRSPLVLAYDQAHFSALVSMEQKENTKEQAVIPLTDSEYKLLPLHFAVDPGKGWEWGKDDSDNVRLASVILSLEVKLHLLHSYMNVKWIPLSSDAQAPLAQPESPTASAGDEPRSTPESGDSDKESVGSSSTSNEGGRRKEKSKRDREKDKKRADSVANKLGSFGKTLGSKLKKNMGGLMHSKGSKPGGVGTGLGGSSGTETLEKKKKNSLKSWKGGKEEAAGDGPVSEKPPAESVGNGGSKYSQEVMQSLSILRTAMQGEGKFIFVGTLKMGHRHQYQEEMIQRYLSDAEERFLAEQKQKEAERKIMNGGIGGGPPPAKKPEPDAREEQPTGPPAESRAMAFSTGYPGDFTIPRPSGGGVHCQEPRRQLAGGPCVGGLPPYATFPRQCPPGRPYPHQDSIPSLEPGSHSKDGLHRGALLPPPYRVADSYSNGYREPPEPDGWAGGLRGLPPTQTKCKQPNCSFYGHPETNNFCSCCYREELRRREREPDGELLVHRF
How it was run: as §1

PRPF8 = PRPF8 (UniProt Q6P2Q9)
How it was run: as §1

PSMD7 = molecular target: T3, PSMD7 (UniProt P51665)
T3 sequence (whole entry): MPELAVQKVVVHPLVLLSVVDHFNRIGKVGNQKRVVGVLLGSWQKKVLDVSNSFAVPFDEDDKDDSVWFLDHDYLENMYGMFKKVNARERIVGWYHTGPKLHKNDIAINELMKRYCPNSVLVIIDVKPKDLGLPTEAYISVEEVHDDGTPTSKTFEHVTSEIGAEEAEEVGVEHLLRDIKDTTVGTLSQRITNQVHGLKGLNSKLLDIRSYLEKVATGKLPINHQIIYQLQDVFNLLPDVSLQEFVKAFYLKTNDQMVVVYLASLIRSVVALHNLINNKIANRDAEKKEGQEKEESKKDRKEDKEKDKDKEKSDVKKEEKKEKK
How it was run: as §1

UCHL1 = UCHL1 (UniProt P09936)
How it was run: as §1

UCHL3 = molecular target: T4, UCHL3 (UniProt P15374)
T4 sequence (whole entry): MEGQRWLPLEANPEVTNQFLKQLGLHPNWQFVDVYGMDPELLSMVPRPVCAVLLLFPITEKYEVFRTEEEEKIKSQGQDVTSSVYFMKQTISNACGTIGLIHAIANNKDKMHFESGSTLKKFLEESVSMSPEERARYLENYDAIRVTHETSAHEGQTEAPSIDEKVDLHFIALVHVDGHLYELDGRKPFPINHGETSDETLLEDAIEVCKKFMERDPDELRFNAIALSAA
How it was run: as §1

UCHL5 = molecular target: T5, UCHL5 (UniProt Q9Y5K5)
T5 sequence (whole entry): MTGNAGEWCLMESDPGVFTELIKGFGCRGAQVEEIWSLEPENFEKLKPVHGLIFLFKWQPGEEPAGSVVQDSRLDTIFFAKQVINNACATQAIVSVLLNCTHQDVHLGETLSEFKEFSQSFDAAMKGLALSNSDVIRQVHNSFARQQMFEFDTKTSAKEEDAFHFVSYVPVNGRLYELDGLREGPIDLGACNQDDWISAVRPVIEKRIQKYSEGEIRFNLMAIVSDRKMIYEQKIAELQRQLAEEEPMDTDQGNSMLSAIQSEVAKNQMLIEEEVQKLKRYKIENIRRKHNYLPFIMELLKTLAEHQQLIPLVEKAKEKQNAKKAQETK
How it was run: as §1

USP10 = USP10 (UniProt Q14694)
How it was run: as §1

USP15 = molecular target: T6, USP15 (UniProt Q9Y4E8)
T6 sequence (whole entry): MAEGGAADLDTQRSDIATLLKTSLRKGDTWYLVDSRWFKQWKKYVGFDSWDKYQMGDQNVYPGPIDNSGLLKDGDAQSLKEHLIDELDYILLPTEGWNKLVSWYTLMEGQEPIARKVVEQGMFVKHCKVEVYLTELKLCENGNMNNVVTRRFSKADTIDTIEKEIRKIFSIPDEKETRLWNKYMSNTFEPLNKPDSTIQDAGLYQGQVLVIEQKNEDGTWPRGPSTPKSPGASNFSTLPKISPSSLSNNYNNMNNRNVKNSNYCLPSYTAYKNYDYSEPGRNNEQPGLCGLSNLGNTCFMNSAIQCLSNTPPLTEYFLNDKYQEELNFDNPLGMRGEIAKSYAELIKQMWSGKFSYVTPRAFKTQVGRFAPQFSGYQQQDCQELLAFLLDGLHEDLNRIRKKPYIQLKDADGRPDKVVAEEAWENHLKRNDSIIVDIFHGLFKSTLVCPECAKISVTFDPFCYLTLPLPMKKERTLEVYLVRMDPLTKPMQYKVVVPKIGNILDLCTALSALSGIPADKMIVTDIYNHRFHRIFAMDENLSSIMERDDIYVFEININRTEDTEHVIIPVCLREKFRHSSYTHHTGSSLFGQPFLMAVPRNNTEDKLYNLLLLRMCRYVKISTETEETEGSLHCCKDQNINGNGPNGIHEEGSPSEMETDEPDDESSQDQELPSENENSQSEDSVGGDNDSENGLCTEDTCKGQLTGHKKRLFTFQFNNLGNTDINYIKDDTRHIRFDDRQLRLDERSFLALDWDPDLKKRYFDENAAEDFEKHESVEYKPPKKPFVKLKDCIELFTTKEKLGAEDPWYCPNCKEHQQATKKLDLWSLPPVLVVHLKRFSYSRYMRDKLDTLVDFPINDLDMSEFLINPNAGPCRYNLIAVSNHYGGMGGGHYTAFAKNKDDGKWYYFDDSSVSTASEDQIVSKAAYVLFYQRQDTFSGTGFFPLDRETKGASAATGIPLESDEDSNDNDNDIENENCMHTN
How it was run: as §1

USP16 = USP16 (UniProt Q9Y5T5)
How it was run: as §1

Measured: log2 ratio of Biotin-Ahx-Ub-VS probe labelling

Sequence of USP16 (Q9Y5T5 whole entry, looked up): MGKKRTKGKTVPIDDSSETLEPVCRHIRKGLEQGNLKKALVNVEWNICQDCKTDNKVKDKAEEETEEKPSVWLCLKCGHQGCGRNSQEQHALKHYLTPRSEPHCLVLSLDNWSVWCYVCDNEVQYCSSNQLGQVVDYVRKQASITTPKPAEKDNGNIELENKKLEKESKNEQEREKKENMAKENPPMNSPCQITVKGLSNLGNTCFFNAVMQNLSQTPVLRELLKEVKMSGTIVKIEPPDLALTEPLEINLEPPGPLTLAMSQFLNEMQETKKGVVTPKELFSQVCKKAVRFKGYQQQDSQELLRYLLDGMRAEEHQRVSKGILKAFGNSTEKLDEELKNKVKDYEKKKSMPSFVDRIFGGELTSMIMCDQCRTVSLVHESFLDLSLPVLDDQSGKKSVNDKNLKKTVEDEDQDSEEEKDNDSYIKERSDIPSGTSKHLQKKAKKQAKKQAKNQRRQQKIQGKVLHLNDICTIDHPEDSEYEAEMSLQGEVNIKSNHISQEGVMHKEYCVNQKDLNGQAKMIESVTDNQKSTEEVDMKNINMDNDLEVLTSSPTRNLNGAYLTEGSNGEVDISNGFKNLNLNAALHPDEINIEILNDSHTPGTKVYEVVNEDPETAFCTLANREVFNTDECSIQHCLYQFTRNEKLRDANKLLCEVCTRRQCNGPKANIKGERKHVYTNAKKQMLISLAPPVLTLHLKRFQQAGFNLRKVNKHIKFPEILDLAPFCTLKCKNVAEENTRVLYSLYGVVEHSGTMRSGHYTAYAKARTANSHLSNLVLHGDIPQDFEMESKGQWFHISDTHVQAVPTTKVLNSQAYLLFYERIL
Sequence of UCHL1 (P09936 whole entry, looked up): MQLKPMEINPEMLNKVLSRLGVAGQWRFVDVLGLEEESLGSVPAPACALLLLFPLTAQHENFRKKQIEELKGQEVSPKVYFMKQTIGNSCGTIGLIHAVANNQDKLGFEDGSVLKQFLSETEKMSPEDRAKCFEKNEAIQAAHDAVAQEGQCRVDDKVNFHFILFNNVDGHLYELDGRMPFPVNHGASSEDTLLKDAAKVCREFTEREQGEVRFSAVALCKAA
Sequence of USP10 (Q14694 whole entry): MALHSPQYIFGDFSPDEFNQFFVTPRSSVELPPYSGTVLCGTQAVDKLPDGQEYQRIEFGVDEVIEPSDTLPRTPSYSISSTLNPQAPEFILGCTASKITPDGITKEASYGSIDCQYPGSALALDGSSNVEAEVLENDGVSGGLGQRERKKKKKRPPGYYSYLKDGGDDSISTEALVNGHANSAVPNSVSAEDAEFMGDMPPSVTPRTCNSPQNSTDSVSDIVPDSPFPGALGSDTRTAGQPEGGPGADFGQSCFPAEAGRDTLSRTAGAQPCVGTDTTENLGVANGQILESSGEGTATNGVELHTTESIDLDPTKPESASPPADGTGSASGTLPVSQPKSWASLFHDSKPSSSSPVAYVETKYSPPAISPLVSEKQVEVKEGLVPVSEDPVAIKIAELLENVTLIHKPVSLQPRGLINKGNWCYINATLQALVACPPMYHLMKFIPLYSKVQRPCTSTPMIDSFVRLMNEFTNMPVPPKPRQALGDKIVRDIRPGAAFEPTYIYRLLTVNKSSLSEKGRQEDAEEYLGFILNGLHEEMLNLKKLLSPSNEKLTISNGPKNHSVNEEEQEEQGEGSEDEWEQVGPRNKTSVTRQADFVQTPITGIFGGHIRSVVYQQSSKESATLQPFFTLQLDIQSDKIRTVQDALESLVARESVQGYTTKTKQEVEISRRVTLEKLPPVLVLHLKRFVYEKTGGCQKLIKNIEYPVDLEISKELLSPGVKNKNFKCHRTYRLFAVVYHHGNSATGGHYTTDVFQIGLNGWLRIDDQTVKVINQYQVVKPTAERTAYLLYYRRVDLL

CNC(=O)C1(NC(=O)CCl)CCCCC1
inactive: OTUD6B -0.206 | OTUD7B -0.687 | PRPF8 -0.213 | PSMD7 -0.128 | UCHL3 0.248 | UCHL5 -0.358 | USP10 -0.0869 | USP15 0.0503 | USP16 0.154
active: UCHL1 -1.81
